ALOX12 inh – inhibitors of human 12S-lipoxygenase ALOX12; P18054; purified 12hLO, xylenol orange hydroperoxide absorbance; Potency, µM (titrated, usually from 108 µM), for the others: at the highest dose activity change, negative = inhibition, most hits filed as inhibitors; hit rate 1.1% among 580,000; AID 1671190; also: potency is read from the fitted curve at half-maximal effect
Target sequence (P18054 whole entry, looked up): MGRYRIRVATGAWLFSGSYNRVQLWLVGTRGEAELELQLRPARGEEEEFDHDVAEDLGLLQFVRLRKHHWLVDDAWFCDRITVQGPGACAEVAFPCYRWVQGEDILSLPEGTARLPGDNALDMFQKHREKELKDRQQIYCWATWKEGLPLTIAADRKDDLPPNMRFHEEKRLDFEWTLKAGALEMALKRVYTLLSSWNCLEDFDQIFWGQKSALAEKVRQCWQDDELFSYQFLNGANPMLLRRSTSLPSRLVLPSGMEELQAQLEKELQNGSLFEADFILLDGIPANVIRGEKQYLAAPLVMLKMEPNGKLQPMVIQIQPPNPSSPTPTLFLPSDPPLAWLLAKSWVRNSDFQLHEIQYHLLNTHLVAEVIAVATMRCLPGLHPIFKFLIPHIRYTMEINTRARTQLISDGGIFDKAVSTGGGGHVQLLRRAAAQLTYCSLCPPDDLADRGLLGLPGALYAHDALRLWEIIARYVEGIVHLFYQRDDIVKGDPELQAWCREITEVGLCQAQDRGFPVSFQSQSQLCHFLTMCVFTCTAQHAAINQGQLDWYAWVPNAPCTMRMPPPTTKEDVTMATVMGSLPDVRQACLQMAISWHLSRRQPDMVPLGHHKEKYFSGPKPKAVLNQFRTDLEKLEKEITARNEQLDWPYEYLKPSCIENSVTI
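Purified human 12hLO (150 nM final) in 25 mM Hepes, 0.01% Triton X-100, pH 7.0 was preincubated 15 min at room temperature with compound. Then 40 uM arachidonic acid was added, 30 min. Hydroperoxide was read by Fe-XO absorbance ratio 573/405 nm.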
HT1080-NT tox – kills 2HG-producing HT-1080-NT fibrosarcoma cells; HT-1080-NT fibrosarcoma viability, CellTiter-Glo ATP luminescence, 48 h; Potency, µM (highest dose often 46.1 µM), inactives show top-dose activity, negative = less viability, actives largely listed as cytotoxic; hit rate 1.6% among 360,000;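 also: NT is the 2HG producing partner of a matched IDH1 knockdown line; potency is read from the fitted curve at half-maximal effect; 0% = DMSO-treated cells and -100% = media-only wells without cells; nearly all actives have a fitted effect of over 55% in size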
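A 48-hour cytotoxicity screen used HT-1080-NT cells plated 2 hours before compound delivery. ATP-based CellTiter-Glo luminescence measured viability, normalized to DMSO and no-cell controls.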
DT40 TDP1 no CPT – qHTS for Inhibitors of human tyrosyl-DNA phosphodiesterase 1 (TDP1): qHTS in cells in absence of CPT. DT40 Tdp1-/- hTDP1 cells, no CPT, ATP luminescence, 48 h. Potency, µM (series often up to 46.2 µM), without a hit: top-dose activity change, negative = growth inhibition, hits mostly inhibitors. hit rate 15% among 420,000; also: potency is read from the fitted curve at half-maximal effect; nearly all actives have a fitted effect of over 55% in size
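Chicken DT40 Tdp1-/- cells complemented with human TDP1, screened without camptothecin (DMSO vehicle only), 400 cells/well. Compounds pin-transferred, cells incubated at 37 °C for at least 48 hr. Growth read as ATP-dependent luminescence (CellTiter-Glo, 30 min at RT).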
HT1080 IDH1KD tx – HT-1080 IDH1 knockdown cell toxicity (counter line); HT-1080 IDH1 knockdown viability, ATP luminescence, 48 h; hit rate 2% among 360,000; Potency, µM (series often up to 46.1 µM), without a hit: top-dose activity, negative = toxicity, most hits filed as cytotoxic;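 also: potency is read from the fitted curve at half-maximal effect; 0% = DMSO wells and -100% = cell-free medium wells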
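CellTiter-Glo luminescence after 48 h compound exposure at 37 degrees C of IDH1-knockdown HT-1080 cells in 5% FBS RPMI. %Activity scaled between DMSO wells and cell-free media wells, with curves fitted and assigned curve classes.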
IL1B secr inh – blocks inflammasome-driven IL-1 beta release; THP-1 LPS/ATP IL-1B secretion, AlphaLISA, 16 h; hits give low values; AID 743279; activity change, % at 57.5 µM; hit rate 4.7% among 360,000; in the data active = activity change below about -50%; inconclusive = mostly about -30% to -49%
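THP-1 cells pretreated 1 hr with compounds (up to 57.5 uM final), then stimulated with LPS (250 ng/mL final) plus ATP (1.25 mM final); secreted IL-1B measured by AlphaLISA after 16 hr, decreased signal indicating inhibition.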
TDP1 cell CPT – growth inhibition of DT40 Tdp1-/-;hTDP1 cells with camptothecin (screen for TDP1 inhibitors). Potency, µM (doses to about 46.2 µM), for inactives: at the top dose activity change, negative = growth inhibition, usual class: inhibitors. hit rate 12% among 420,000. chicken DT40 Tdp1-/-;hTDP1 cells + 20 nM CPT, ATP luminescence, 48 h; also: potency is read from the fitted curve at half-maximal effect; nearly all actives have a fitted effect of over 55% in size
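Chicken DT40 Tdp1-/- cells stably complemented with human TDP1 were seeded at 400 cells/well in medium containing 20 nM camptothecin, exposed to pin-transferred compounds, and grown at 37 °C for at least 48 hr. Viability was read as ATP luminescence.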
* = called active by the depositor; ? = inconclusive; nt = no result shown; [ ] = dose if it differs, or a comment. Only a selection was taken, and hits are over-represented in it overall. Unless noted, calls follow the shape of the dose curve; as a rule, active = well fitted curve in the direction sought with a large enough effect; inconclusive = small, poorly fitted or top-dose-only effect, or another doubt; inactive = no such curve, though single readings can be large; an effect the other way counts as inactive or inconclusive. Unless noted, % is scaled to controls: 0 for no effect and ±100 for the full control effect.

SMILES	ALOX12 inh	HT1080-NT tox	DT40 TDP1 no CPT	HT1080 IDH1KD tx	IL1B secr inh	TDP1 cell CPT
Cc1ccccc1-c1nc(CN2CCC(C(=O)O)CC2)c(C)o1	13%[57.4 µM]	3%	-7%	3%	-7	6%
COc1ccc(C(CC(=O)c2ccccc2)S(=O)(=O)c2ccc(C)cc2)cc1 (stereo unspecified)	-5%	16%	14µM*	1%	-29	?
CC(C)OCCCNc1nc2c(c(=O)n(C)c(=O)n2C)n1Cc1ccccc1Cl	-1%	nt	nt	nt	nt	nt
O=C(O)C[C@@H]1CCN(C(=O)C2CCC2)C[C@@H]1CCN1CCN(c2ccccn2)CC1	-6%[176 µM]	nt	nt	nt	nt	nt
CN(CC(=O)Nc1ccccc1C(=O)NC1CC1)Cc1ccc(F)cc1	35%	nt	nt	nt	nt	nt
Fc1ccc(F)c(CNc2ncnc3cc(Cl)ccc23)c1	3%	?	15µM*	?	?	15µM*
CCOC(=O)c1c(N2C(=O)CC(Sc3ccccc3C(=O)O)C2=O)sc(C)c1C (stereo unspecified)	?	0%	?	-4%	-11	23µM*
Cc1cccc(OCC(=O)NCCn2cccc2-c2nc(-c3ccc4c(c3)OCO4)no2)c1	30%	nt	nt	nt	nt	nt
Clc1ccc2c(NCc3ccccn3)ccnc2c1	0%	-1%	-13%	-4%	13	?
CC(C)(C)c1ccc(Cn2nnc3c(=O)[nH]c(C4CCN(C(=O)c5ccco5)CC4)nc32)cc1	?	?	?	?	-67*	-20%
Cc1cc(OCCOCCNCc2ccccc2)ccc1C(C)C	?	-26%	12µM*	-19%	-63*	18µM*
CN1C(=O)C(C(Nc2ccccc2)c2ccc(F)cc2)c2ccccc21 (stereo unspecified)	-1%	nt	nt	nt	nt	nt
CCOC(=O)N1CCN(C(=O)C2CCCN(S(=O)(=O)c3ccc(C)cc3)C2)CC1 (stereo unspecified)	23%	12%	16µM*	0%	18	?
CSc1ncc(CN2CCCC(C(=O)Nc3ccc(-c4ccco4)cc3)C2)cn1 (stereo unspecified)	2%	7%	?	-5%	7	?
O=S(=O)(c1ccccc1)c1ncc(C(F)(F)F)cc1Cl	?	?	3.7µM*	16µM*	-106*	4.1µM*
N#Cc1c(N)nc(SCc2ccccc2)c(C#N)c1-c1ccco1	-61%	?	?	8%[9.24 µM]	-73*	?
COc1ccc(-c2cc(C(F)(F)F)nc(NCCc3ccccc3)n2)cc1	-9%	nt	26µM*	nt	nt	23µM*
CCOC(=O)c1cc(N)cc(C(=O)OCC)c1	23%	nt	nt	nt	nt	nt
CSc1nc2[nH]c(=O)n(O)c(=O)c2n1Cc1ccccc1	-16%	?	18µM*	?	-9	?
C=CC[C@@H](CC(=O)NCCO)C(=O)N[C@@H](C)COC(=O)[C@@H](CC=C)Cc1ccc(F)cc1	20%	0%	-2%	5%	42	3%
COC(=O)C1=C(C(=O)OC)C(c2cc(Br)ccc2O)c2sc(=O)[nH]c2S1 (stereo unspecified)	45µM*	8%	-13%	-10%	-8	9%
CCCC(=O)Oc1ccc2c(=O)c(Oc3cc(C)cc(C)c3)c(C(F)(F)F)oc2c1	-15%	nt	nt	nt	nt	nt
CC(=O)Nc1c(-c2ccccc2)c(C)nn1-c1ccc(C(=O)N2CCN(C3CCCCC3)CC2)cc1	-21%	nt	nt	nt	nt	nt
COc1ccccc1/C=C\C=N\NC(=O)c1ccco1	2%	11%	-1%	14%	0	9%
CCOC(=O)c1cc(CC)sc1NC(=O)c1cc(OC)c(OC)c(OC)c1	?	17%	18µM*	18%	-16	?
COc1ccc(C(=O)NCC(c2cccs2)S(=O)(=O)c2ccc(C)cc2)cc1 (stereo unspecified)	-25%	nt	15µM*	nt	nt	23µM*
Cc1ccc(S(=O)(=O)N2CCCCC2)cc1NC(=O)CSc1ccc2c(c1)OCCO2	-12%	-3%	?	-9%	-8	23µM*
Cc1cc2ccccc2n1CCNC(=O)C(C)Oc1ccccc1 (stereo unspecified)	11%	0%	-20%	-8%	-17	23µM*
COc1ccc(C(=O)c2ccccc2)c2c(O)ccc(C(=O)c3ccccc3)c12	2%	-17%	16µM*	-28%	0	?

Assay outcomes deposited in PubChem BioAssay by National Center for Advancing Translational Sciences (NCATS).
